FBA Mtb inh = inhibitors of M. tuberculosis fructose-bisphosphate aldolase; inhibition, % at 1 µM; P9WQA3; purified M. tuberculosis FBA, fluorescence read-out; actives 2.3% (n = 360,000); in the data active = inhibition above about 27%
3CLpro inhibitor = SARS-CoV 3CLpro protease inhibition | P0C6X7 | recombinant SARS-CoV 3CLpro, quenched FRET peptide cleavage | inhibition, % at 6 µM | actives 0.14% (n = 290,000) | AID 1706; in the data active = inhibition above about 12%
GDH-TPI counter-1 = inhibits GDH-TPI coupling enzymes, artifact for Mtb FBA screen; AID 588335; actives 1.2% (n = 360,000); inhibition, % at 4.8 µM; GDH-TPI coupled enzyme counterscreen, NADH absorbance
VHR inh abs = inhibitors of human VHR1 phosphatase (DUSP3); recombinant VHR phosphatase, pNPP absorbance; inhibition, % at 13.3 µM; actives 0.52% (n = 290,000); in the data active = inhibition above about 50%
CCHF vOTU inh = CCHFV vOTU protease inhibition. actives 0.55% (n = 370,000). Pep-AMC fluorescence. inhibition, % at 11.5 µM
RecA intein inh = Mtb RecA intein splicing inhibition; inhibition, % (concentration not given with the values); actives 0.75% (n = 290,000); P9WHJ3; AID 2221; cell-free RecA intein splicing, fluorescence; in the data active = inhibition above about 30%
Target sequence (P9WHJ3 whole entry, looked up): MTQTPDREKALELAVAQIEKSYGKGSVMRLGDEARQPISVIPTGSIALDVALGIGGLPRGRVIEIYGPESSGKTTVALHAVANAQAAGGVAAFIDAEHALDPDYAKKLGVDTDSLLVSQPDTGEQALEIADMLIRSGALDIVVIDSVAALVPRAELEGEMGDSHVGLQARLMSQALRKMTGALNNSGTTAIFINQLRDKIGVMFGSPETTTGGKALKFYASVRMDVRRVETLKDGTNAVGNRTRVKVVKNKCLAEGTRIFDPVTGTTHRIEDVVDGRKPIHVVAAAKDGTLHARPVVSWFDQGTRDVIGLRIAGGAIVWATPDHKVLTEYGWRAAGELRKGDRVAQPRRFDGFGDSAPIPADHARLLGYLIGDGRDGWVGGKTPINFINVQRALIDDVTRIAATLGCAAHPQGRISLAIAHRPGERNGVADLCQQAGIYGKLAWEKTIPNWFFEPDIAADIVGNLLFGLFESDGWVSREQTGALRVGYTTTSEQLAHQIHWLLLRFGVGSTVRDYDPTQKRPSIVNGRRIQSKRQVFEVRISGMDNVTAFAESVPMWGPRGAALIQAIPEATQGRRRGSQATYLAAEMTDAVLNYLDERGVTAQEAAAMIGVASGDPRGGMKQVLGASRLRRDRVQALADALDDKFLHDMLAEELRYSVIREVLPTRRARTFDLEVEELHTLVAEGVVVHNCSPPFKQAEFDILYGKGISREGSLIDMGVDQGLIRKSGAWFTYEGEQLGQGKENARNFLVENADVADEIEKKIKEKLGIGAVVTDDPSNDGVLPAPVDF
Mtb FBA inh conf = Mtb FBA inhibition, confirmed; shares compounds with FBA Mtb inh; purified M. tuberculosis FBA, fluorescence read-out; inhibition, % at 1 µM; actives 78% (n = 5,600); AID 651616; in the data active = inhibition above about 27%
GDH-TPI counter-2 = inhibits GDH-TPI coupling enzymes, flagging Mtb FBA hits | inhibition, % at 1 µM | GDH-TPI coupled enzyme counterscreen, fluorescence | actives 81% (n = 5,600) | shares compounds with FBA Mtb inh; in the data active = inhibition above about 10%
Numbers stand for hits; 0 = inactive; - = no result given. Shown are actives, neighbours in structure and some others; about 4.7% of the full set was active somewhere. Cut-off read from the data, not from the text of the source, unless noted: active = inhibition above about 30%; inactive = the rest.

SMILES | FBA Mtb inh | 3CLpro inhibitor | GDH-TPI counter-1 | VHR inh abs | CCHF vOTU inh | RecA intein inh | Mtb FBA inh conf | GDH-TPI counter-2
N#Cc1c(N)n(CCOC(=O)c2cccc(Br)c2)c2nc3ccccc3nc12 | 45 | 0 | 0 | 0 | 0 | 0 | 50 | 34
CN(Cc1ccccc1F)c1ncnc2sccc12 | 0 | 0 | 0 | 0 | 0 | - | - | -
CC(C)NC(=O)c1cc(-c2cccs2)nc2ccccc12 | 71.4 | 0 | 0 | 0 | 0 | 0 | 144.7 | 113.1
O=C(Cc1ccccc1)Nc1cccc(C(=O)O)c1O | 76 | 0 | 0 | 0 | 0 | 0 | 82 | 49
CC(=O)Nc1ccc(S(=O)(=O)NC2=C(N3CCN(Cc4ccccc4)CC3)C(=O)c3ccccc3C2=O)cc1 | 0 | 0 | 0 | 0 | 0 | 0 | - | -
CCN(CC)c1ccc2cc(-c3nc4ccccc4n3C)c(=O)oc2c1 | 40 | 0 | 0 | 0 | 0 | 0 | 0 | 0
O=c1c2c(nc3cc(-c4cccc(F)c4)[nH]n13)CCC2 | 37.2 | 0 | 0 | 0 | 0 | 0 | 0 | 0
CCOc1ccc(S(=O)(=O)N2CCC(C(=O)Nc3ccc(C)c(S(=O)(=O)N4CCOCC4)c3)CC2)cc1 | 0 | - | 0 | - | 0 | - | - | -
Cc1cc(=O)oc2cc(OCC(=O)N3CCN(C(=O)c4ccco4)CC3)ccc12 | 27 | 0 | 0 | 0 | 0 | 0 | 79 | 68
COCc1c(C(=O)N2CCN(c3ccc(C(F)(F)F)cn3)CC2)oc2ccccc12 | 0 | 0 | 0 | 0 | 0 | 0 | - | -
CCCCc1cc(=O)oc2cc(C)cc(OC(C)C(=O)NC(Cc3c[nH]c4ccc(O)cc34)C(=O)O)c12 (stereo unspecified) | 37.2 | 0 | 0 | 0 | 0 | 0 | 131.8 | 102.0
CC(C)c1ccc(N(CC(=O)N2CCN(Cc3ccccc3)CC2)S(C)(=O)=O)cc1 | 0 | 0 | 0 | 0 | 0 | - | - | -
CCCCN(CC)CCNC(=O)c1cc2c(=O)n(CC)c3ccccc3c2s1 | 40 | 0 | 0 | - | 0 | 0 | 176 | 116
COc1cc(-c2nc(CCNC(=O)c3ccco3)cs2)cc(OC)c1OC | 37 | 0 | 0 | 0 | 0 | 0 | 139 | 112
COCCCNc1oc(/C=C/c2ccccc2)nc1C#N | - | 0 | 0 | 0 | 0 | 0 | - | -
Cc1cccc(C)c1NS(=O)(=O)c1c(C(=O)N2CCCCC2)c(C)n(C)c1C | 0 | 0 | 0 | 0 | 0 | 0 | - | -
CCOC(=O)CSc1nc(C)cc(=O)[nH]1 | 0 | 0 | 0 | 0 | 0 | 0 | - | -
N#C/C(=N\Nc1ccc(F)cc1)C(=O)C1CC1 | 36.8 | 0 | 0 | 0 | 0 | 0 | 63.3 | 58.7
O=C(OC1C2C=CC1C1C(=O)NC21)c1ccccc1 (stereo unspecified) | 0 | - | 0 | - | 0 | - | - | -
CC(C)C[C@H]1COc2cccc(NCCO)c2S(=O)(=O)N1 | - | - | - | - | 0 | - | - | -
CC1(C(=O)NS(=O)(=O)c2ccc(C#N)cc2)CCN1C(=O)CC1CCCCC1 (stereo unspecified) | 0 | - | 0 | - | 0 | - | - | -
